High-throughput results (PubChem BioAssay)
Sampled rows, rich in hits. Any-hit rate of the full collection: about 18%.
VP16 counter – counter-screen for ROR gamma inhibitors: Gal4-VP16 reporter | Drosophila S2 Gal4-VP16 UAS-luciferase, luminescence, 20 h | Potency, µM (titrated, usually from 53.6 µM), for the others: top-dose activity, negative = inhibition, usual class: inhibitors | 310,000 compounds, 3.5% hits | AID 2546;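 also: Gal4-VP16 expression switched on by copper sulfate through the metallothionein promoter; potency is read from the fitted curve at half-maximal effect; nearly all actives have a fitted effect of over 50% in size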
RORg inh – ROR gamma (mouse) transcription inhibition | P51450 | Drosophila S2 Gal4-RORgamma UAS-luciferase reporter, 20 h | Potency, µM (series often up to 53.6 µM), inactives show top-dose activity change, negative = inhibition, most hits filed as inhibitors | 310,000 compounds, 5.4% hits; also: potency is read from the fitted curve at half-maximal effect; nearly all actives have a fitted effect of over 60% in size
Target sequence (P51450 whole entry, looked up, the tested form may be a part): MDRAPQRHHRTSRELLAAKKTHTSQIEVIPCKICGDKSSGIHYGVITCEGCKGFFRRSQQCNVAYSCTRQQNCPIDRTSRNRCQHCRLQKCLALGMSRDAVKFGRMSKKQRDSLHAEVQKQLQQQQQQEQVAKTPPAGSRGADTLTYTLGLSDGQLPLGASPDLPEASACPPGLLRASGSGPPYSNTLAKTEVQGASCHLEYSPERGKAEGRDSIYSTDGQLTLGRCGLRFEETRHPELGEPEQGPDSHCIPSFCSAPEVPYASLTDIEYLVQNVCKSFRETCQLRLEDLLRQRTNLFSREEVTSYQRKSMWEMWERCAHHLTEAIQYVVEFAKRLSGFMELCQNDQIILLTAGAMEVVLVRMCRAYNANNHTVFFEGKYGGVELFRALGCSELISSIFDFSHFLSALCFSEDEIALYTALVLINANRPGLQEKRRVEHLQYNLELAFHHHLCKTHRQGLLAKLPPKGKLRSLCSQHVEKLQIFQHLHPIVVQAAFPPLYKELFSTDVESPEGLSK
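Luminescence from a UAS-regulated Photinus luciferase reporter in stably transfected Drosophila Schneider cells is measured; decreased signal marks ROR gamma inhibition. Fusion expression is induced by 700 uM copper sulfate for 20 hr.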
TDP1 cell noCPT – qHTS for Inhibitors of human tyrosyl-DNA phosphodiesterase 1 (TDP1): qHTS in cells in absence of CPT; AID 686978, 2013; DT40 Tdp1-/- hTDP1 cells, no CPT, ATP luminescence, 48 h; 420,000 compounds, 15% hits; Potency, µM (doses to about 46.2 µM), without a hit: at the highest dose activity change, negative = growth inhibition, actives largely listed as inhibitors; also: potency is read from the fitted curve at half-maximal effect; nearly all actives have a fitted effect of over 55% in size
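DT40 Tdp1-/-;hTDP1 cells, no CPT (DMSO vehicle only), 400 cells/well; compounds pin-transferred; ≥48 hr, 37 °C; CellTiter-Glo 30 min RT dark, luminescence read.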
DT40 TDP1 CPT – DT40-hTDP1 cell growth loss with CPT; 420,000 compounds, 12% hits; AID 686979; Potency, µM (doses to about 46.2 µM), for inactives: at the top dose activity change, negative = growth inhibition, most hits filed as inhibitors; chicken DT40 Tdp1-/-;hTDP1 cells + 20 nM CPT, ATP luminescence, 48 h; also: potency is read from the fitted curve at half-maximal effect; nearly all actives have a fitted effect of over 55% in size
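Cell growth measured by CellTiter-Glo luminescence after a minimum 48 h, 37 C compound exposure with 20 nM CPT in Tdp1-knockout DT40 cells stably expressing hTDP1, seeded 400/well; qHTS titration format.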
LDHA inh – inhibitors of human lactate dehydrogenase A; purified LDHA, NADH/diaphorase-resazurin fluorescence; active compounds read low; 480,000 compounds, 0.15% hits; P00338; activity change, % (values are at about 110 or 230 µM); in the data active = activity change below about -30%; inconclusive = mostly about -25% to -30%;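 also: plate controls were DMSO wells for no effect and wells without enzyme for full effect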
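Human LDH5 (2 nM) was incubated with 0.06 mM NADH and 0.2 mM pyruvate for 5 min at room temperature in Tris pH 7.4. Remaining NADH was coupled through diaphorase/resazurin, and resorufin fluorescence was read at 0 and 20 min.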
IL-1B inflam inh – blocks inflammasome-driven IL-1 beta release; THP-1 LPS/ATP IL-1B secretion, AlphaLISA, 16 h; active compounds read low; activity change, % at 57.5 µM; 360,000 compounds, 4.7% hits; in the data active = activity change below about -50%; inconclusive = mostly about -30% to -49%
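Secreted IL-1B measured by AlphaLISA bead assay after 16 h compound exposure of THP-1 cells; compounds (final up to 57.5 uM) added 1 h before LPS (250 ng/mL) and ATP (1.25 mM) stimulation; lower signal means less secretion.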
* marks the source's active call; other numbers are inactive results; ? = inconclusive; / = no result shown; [ ] = dose if it differs, or a comment. Unless noted, calls follow the shape of the dose curve; as a rule, active = well fitted curve in the direction sought with a large enough effect; inconclusive = small, poorly fitted or top-dose-only effect, or another doubt; inactive = no such curve, though single readings can be large; an effect the other way counts as inactive or inconclusive. Unless noted, % is scaled to controls: 0 for no effect and ±100 for the full control effect.

SMILES	VP16 counter	RORg inh	TDP1 cell noCPT	DT40 TDP1 CPT	LDHA inh	IL-1B inflam inh
CN1CCN(CCCNC(=O)Cn2c(-c3cccs3)cc3ccccc32)CC1	/	/	?	?	0	/
Cc1cccc(N=C2C(=O)Nc3c(Cl)cccc32)c1	-4%	-25%	29µM*	?	33	19
O=C(CCCN1C(=O)c2ccccc2C1=O)N1CCc2ccccc2C1	2%	-7%	7%	-20%	0	27
C=C(C)c1cccc(C(C)(C)NC(=O)N(Cc2ccccc2)Cc2ccco2)c1	0%	19%	21µM*	16µM*	0	-19
CCCCOc1ccc(/C=C/C(=O)c2ccc(O)c(OC)c2)cc1OCC	/	/	/	/	7	/
O=c1c2ccccc2n2c(-c3ccc(Cl)cc3)nnc2n1CCc1ccccc1	/	/	18µM*	?	-1	/
CC(C)CC1C(=O)N(Cc2cn(CCC3OCCCO3)nn2)CCS(=O)(=O)N1Cc1ccc(-c2ccncc2)cc1 (stereo not given)	/	/	18µM*	16µM*	-4	-4
CC1(C)Cc2ccccc2-c2nc(CN3CCCC3)[nH]c(=O)c21	/	/	/	/	-1	/
CN(C)c1ccnc(Oc2ccc(C(C)(C)C)cc2)c1C#N	8%	?	16µM*	?	6	42
COc1cc(CCC(=O)O)cc2c1OCO2	/	/	/	/	5	/
COc1ccc(C(O)c2nc(-c3cccc(CO)c3)cs2)cc1 (stereo not given)	/	/	?	?	-11	12
CCOC(=O)c1cc(C#N)c(Oc2ccccc2OC)nc1-c1ccccc1	-4%	29%	23µM*	?	-4	-1
Cc1ccccc1OCCOc1ccc2ccc(=O)oc2c1	/	/	/	/	0	/
CNC(=O)NC(=O)CN(CC(C)O)c1ccccc1 (stereo not given)	/	/	/	/	-1	/
CC(=O)c1cccc(Nc2c3c(nc4nc(-c5cccs5)nn24)CCCC3)c1	/	/	18µM*	?	-4	/
Cc1ccc2nc(-c3ccc(O)c(O)c3)cn2c1	?	4%[1.91 µM]	21µM*	?	23	-7
Cc1cccc(Cn2c(=O)c3c(nc4n3CCCN4Cc3ccccc3)n(C)c2=O)c1	-4%	11%	11µM*	?	-2	?
O=C1C=CC(=O)N1c1ccccc1N1C(=O)C=CC1=O	/	/	0.58µM*	0.92µM*	-9	-98*
C[C@@H]1CN([C@H](C)CO)C(=O)c2c(c3ccccc3n2C)-c2ccccc2CO[C@H]1CN(C)Cc1ccc(Oc2ccccc2)cc1	/	/	26µM*	?	1	-20
CCOC(=O)C1=C(C)NC2=C(C(=O)c3ccccc32)C1c1ccc(OCc2ccccc2)cc1 (stereo not given)	/	/	/	/	-2	/
Cc1cc(C)cc(OCC(=O)NNC(=S)NC(=O)C2CC2)c1	-21%	?	13µM*	18µM*	-17	83
O=C(Nc1nnc(-c2ccccc2)o1)C1CCN(S(=O)(=O)c2cccc(Cl)c2Cl)CC1	/	/	/	/	9	/
CCC(NC(=O)c1cccs1)c1ccccc1 (stereo not given)	/	/	/	/	0	/
O=C(CCN1C(=O)C2C3C=CC(C3)C2C1=O)N1CCN(c2cccc(Cl)c2)CC1 (stereo not given)	-15%	39%	16µM*	16µM*	-4	-1
O=C(CCC(=O)c1cccs1)NCCC(=O)Nc1ccc(F)c(Cl)c1	/	/	/	/	-8	/
O=C(NCCc1ccccc1)C(c1cccs1)N(C(=O)CCl)c1ccc(Cl)cc1 (stereo not given)	?	?	1.6µM*	1.8µM*	0	-98*
COc1ccc(/C=N/NC(=O)c2ccco2)cc1OCc1ccccc1	5%	-3%	?	-28%	1	19
